Measured values as given in PubChem BioAssay AID1851 (National Center for Advancing Translational Sciences (NCATS), 2009).
Screen size: about 16,000 compounds; about 4,000 (25%) were called active. Inconclusive results (about 26%) are left out. Calls come from the whole dose curve; as a rule, active = well fitted curve in the direction sought with a large enough effect; inconclusive = small, poorly fitted or top-dose-only effect, or effect the other way; inactive = no such curve, though single readings can be large or run the other way. Not all results are given here. Peptide text beside a SMILES is read from it.

Biological target: Cytochrome P450 2C9 (Homo sapiens) (UniProt P11712)
Experiment: Cytochrome panel assay with activity outcomes
Conditions: recombinant CYP, pro-luciferin dealkylation, luminescence, p450-cyp2c9; series mostly up to 57.1 µM
% is set by controls: 0 for no effect and ±100 for the full control effect.

Chain of Cytochrome P450 2C9 (Homo sapiens) (P11712 whole entry, looked up): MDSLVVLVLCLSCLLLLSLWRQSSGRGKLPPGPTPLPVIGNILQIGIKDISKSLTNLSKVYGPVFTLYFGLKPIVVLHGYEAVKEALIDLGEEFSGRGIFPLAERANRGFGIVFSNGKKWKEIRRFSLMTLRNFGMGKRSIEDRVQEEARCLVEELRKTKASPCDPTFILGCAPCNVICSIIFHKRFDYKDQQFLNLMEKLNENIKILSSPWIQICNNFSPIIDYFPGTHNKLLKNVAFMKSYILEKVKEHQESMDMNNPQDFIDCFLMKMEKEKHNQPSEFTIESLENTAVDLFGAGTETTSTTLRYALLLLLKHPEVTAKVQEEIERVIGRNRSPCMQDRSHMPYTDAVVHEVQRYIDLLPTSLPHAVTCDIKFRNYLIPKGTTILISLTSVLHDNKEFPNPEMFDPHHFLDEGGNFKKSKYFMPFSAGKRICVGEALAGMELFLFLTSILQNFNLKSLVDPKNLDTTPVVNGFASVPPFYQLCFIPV

Row | Structure (SMILES) | activity, negative = inhibition | AC50
1 | O=C(Cn1ccc(=O)[nH]c1=O)Nc1ccc(C(=O)O)c(O)c1 | -4.1% [at 11.4 µM] (inactive) | –
2 | COc1ccc(-c2cc(C(F)(F)F)n3nc(C(=O)NCc4ccco4)c(Cl)c3n2)cc1 | – | 0.398 µM (active)
3 | COC(=O)N1CCC2(CCCN(c3ccc(-c4ccccc4)cc3)C2)CC1 | – | 15.8 µM (active)
4 | Cc1cccc(C)c1-n1c(SCC(=O)NCc2ccco2)nc2ccccc2c1=O | – | 14.1 µM (active)
5 | Cc1cnc(CNc2ncnc3ccc(-c4ccoc4)cc23)cn1 | 11.8% [at 2.29 µM] (inactive) | –
6 | Cc1cnc(CNc2ncnc3ccc(-c4cccc(C#N)c4)cc23)cn1 | -16.4% [at 2.29 µM] (inactive) | –
7 | CC(=O)N[C@@H](CC(=O)O)C(=O)N[C@@H](CCC(=O)O)C(=O)O (Ac-Asp-Glu-OH) | – | inactive
8 | CCNc1ncc2nc(CCc3ccccc3)c(=O)n(-c3ccccc3)c2n1 | – | 12.6 µM (active)
9 | CCCCn1c(=N)n(CC(=O)c2ccco2)c2ccccc21 | – | inactive
10 | Cc1cccc(N(CC(=O)N2CCOCC2)S(C)(=O)=O)c1 | – | inactive
11 | COc1ccc(-n2c(=O)c(-c3ccc(Cl)cc3)nc3cnc(N4CCNCC4)nc32)cc1 | – | inactive
12 | Cc1nn2c3c(cnc2c1-c1ccccc1)C(=O)CC(c1ccccc1)C3 (configuration not stated) | – | 10 µM (active)
13 | CCCCOc1ccc(OC(=O)c2cccnc2)cc1 | – | 14.1 µM (active)
14 | Nc1ncnc2c1c(-c1ccc(Oc3ccccc3)cc1)cn2C1CCCC1 | – | 31.6 µM (active)
15 | Cc1ccccc1C(=O)Nc1ccc(C(=O)NNC(=O)CCCOc2ccc(Cl)cc2Cl)cc1 | – | inactive
16 | O=C(O)c1ccccc1NCn1c(=S)sc2ccccc21 | -5.72% [at 11.4 µM] (inactive) | –
17 | Cc1cccc(C(=O)NCN2CCN(c3ccccc3C#N)CC2)c1 | – | inactive
18 | COc1ncc2ncc(=O)n(CCC#N)c2n1 | – | inactive
19 | O=c1[nH]cc(CS(=O)(=O)Cc2c[nH]c(=O)[nH]c2=O)c(=O)[nH]1 | -2.59% [at 11.4 µM] (inactive) | –
20 | CCN(CC)CCCN(Cc1cc2ccc(C)c(C)c2[nH]c1=O)C(=O)NC1CCCCC1 | – | inactive
21 | O=C(C1CCC(=O)N1Cc1ccccc1Cl)N1CCN(c2cccc(Cl)c2)CC1 (configuration not stated) | – | 15.8 µM (active)
22 | CC(C)CO/N=C1/C[C@@H](O)[C@@H](O)[C@@H]2[C@@H]3C(=O)N([C@@H](C)c4ccccc4)C(=O)[C@H]3CC[C@H]12 | -8.59% [at 11.4 µM] (inactive) | –
23 | CCC1CCCCN1Cc1cc(OC)c(O)c([N+](=O)[O-])c1 (configuration not stated) | – | inactive

Row | Structure (SMILES) | activity, negative = inhibition | AC50
24 | Cc1noc(C)c1C(=O)N1CCC2(CCCN(Cc3nccs3)C2)CC1 | – | inactive
25 | CC(C)CO/N=C1/C[C@@H](O)[C@@H](O)[C@@H]2[C@@H]3C(=O)N([C@@H](C)c4ccccc4)C(=O)[C@H]3CC[C@@H]12 | -15.7% [at 11.4 µM] (inactive) | –
26 | Cc1[nH]n2c(=O)c3c(nc2c1-c1cccc2ccccc12)CCC3 | – | 5.62 µM (active)
27 | c1ccc([C@@H]2CN3CCSC3=N2)cc1 | – | inactive
28 | CCN(CC)CCOC(=O)C1(c2ccc([N+](=O)[O-])cc2)CCCC1 | – | inactive
29 | Cc1ccccc1Oc1ncnc2sccc12 | – | inactive
30 | CC(C)NC(=O)N1CC2(CCN(S(=O)(=O)c3ccccc3)CC2)C1 | – | inactive
31 | O=C(c1csnn1)N1CCC2(CC1)CN(c1ccncc1)C2 | – | 2.51 µM (active)
32 | CC1CCC(C(=O)O)([C@H](Br)C(=O)O)CC1 (some centres not stated) | -6.22% [at 11.4 µM] (inactive) | –
33 | COCCNC(=O)c1ccc2c(c1)nc(C)n2-c1cc(OC)c(OC)c(OC)c1 | – | inactive
34 | O=S(=O)(O)[C@@H](c1ccccc1)[C@@H](O)c1ccccc1 | 3.25% [at 11.4 µM] (inactive) | –
35 | FC(F)(F)c1ccccc1-c1nc(NC2CCNCC2)c2ccccc2n1 | 14.5% [at 2.29 µM] (inactive) | –
36 | COc1cccc(NC(=O)COC(=O)c2nc3nccc(C)n3n2)c1 | – | inactive
37 | NCCNCC1CCNCC1 | 9.94% [at 11.4 µM] (inactive) | –
38 | O=CN1CCN(C[C@H](O)CN2CCCCC2)CC1 | -3.16% [at 11.4 µM] (inactive) | –
39 | CCOc1ccc(CC(=O)C2C(=O)CCCC2=O)cc1OCC | – | 7.08 µM (active)
40 | O=C(Nc1cccc(F)c1)N1CC[C@@]2(CCCN(C(=O)c3cnccn3)C2)C1 | – | inactive
41 | CCn1c2ccccc2c2cc(NS(=O)(=O)c3ccccc3C)ccc21 | – | 0.891 µM (active)
42 | CCSc1nnc(NC(=O)COc2ccc3ccccc3c2)s1 | – | 0.224 µM (active)
43 | Cc1ccccc1NC(=O)c1cnc(Nc2nc3ccccc3s2)nc1C | – | inactive
44 | CCCNC(=O)c1cc2c(C(F)(F)F)nn(C)c2s1 | – | inactive
45 | CC(C)(Oc1ccc(Cl)cc1)C(=O)Nc1ccncc1 | – | 0.501 µM (active)
46 | Cc1ccccc1OCC(=O)Nc1sc(C(=O)Nc2cccc(C)c2C)c(C)c1C#N | – | inactive

Row | Structure (SMILES) | activity, negative = inhibition | AC50
47 | COc1cccc(/C=c2/s/c(=C(\C#N)C(=O)N3CCOCC3)n(-c3ccccc3)c2=O)c1 | – | inactive
48 | COc1ncc2nc(-c3cc(F)cc(F)c3)c(=O)n(CCC#N)c2n1 | – | inactive
49 | Cc1ccccc1-c1cncnc1Nc1ccc(F)cc1 | -14.2% [at 2.29 µM] (inactive) | –
50 | COc1ccc2[nH]cc(CCNc3ccnc(-c4ccc(N(C)C)cc4)n3)c2c1 | -7.16% [at 2.29 µM] (inactive) | –
51 | CN(C)CCOC(=O)[C@@H](c1ccccc1)C1(O)CCCC1 | – | inactive
52 | Cc1ccccc1-c1cncnc1N1CCN(C)CC1 | 18.6% [at 2.29 µM] (inactive) | –
53 | COc1ccc(CN(C(=O)Cc2cccs2)C(C(=O)NC2CCCC2)c2ccncc2)cc1 (configuration not stated) | – | 5.01 µM (active)
54 | O=S(=O)(/N=C(/Nc1ccc(F)cc1F)c1ccc(Cl)cc1)c1ccccc1 | – | inactive
55 | CCOC(=O)Nc1ccc(C(=O)Oc2ccccc2)c(O)c1 | – | 17.8 µM (active)
56 | COC(=O)C1CSC(C(=O)OC)N1C(=O)Nc1ccccc1 (configuration not stated) | – | inactive
57 | C[C@H](CN(C)C)C(=O)c1ccccc1C(=O)O | 4.19% [at 11.4 µM] (inactive) | –
58 | O=C1[C@H]2[C@H]3[C@H](O)[C@H](O)C/C(=N/OCc4ccccc4)[C@@H]3CC[C@@H]2C(=O)N1Cc1ccc2c(c1)OCO2 | -27.6% [at 11.4 µM] (inactive) | –
59 | CC(NC(=O)CCSc1nc(-c2ccc3c(c2)OCO3)cc(C(F)(F)F)n1)c1ccccc1 (configuration not stated) | – | 2 µM (active)
60 | O=S(=O)(c1ccccc1)N1CCN(c2cc(-c3ccccc3)nc3ncnn23)CC1 | – | 12.6 µM (active)
61 | CCCCNC(=O)C1CCN(Cc2ccccn2)CC1 | – | inactive
62 | O=[N+]([O-])c1cccc2cn[nH]c12 | – | inactive
63 | CC1(C)CC(=O)C(C(C#Cc2ccccc2)C2=C(O)CC(C)(C)CC2=O)=C(O)C1 | – | 15.8 µM (active)
64 | COC(=O)[C@@]1(Cc2ccc(F)cc2)[C@H]2c3cc(C(=O)N4CCCC4)n(CCc4ccc(O)c(O)c4)c3C[C@H]2CN1C(=O)c1ccccc1 | – | 3.16 µM (active)
65 | N#Cc1cccc(NC(=O)N2CCC3(CC2)CCN(C(=O)c2cccc(F)c2)CC3)c1 | – | inactive
66 | CCOC(=O)C1=C(N)Oc2ccc(Br)cc2[C@@H]1[C@@H](C#N)C(=O)OCC | – | inactive
67 | O=C(CCN1C(=O)C2C3C=CC(C3)C2C1=O)Nc1ccc2ncccc2c1 (configuration not stated) | – | inactive
68 | N[C@@H](Cc1ccnnc1)C(=O)O | -15.4% [at 11.4 µM] (inactive) | –
69 | COc1ncc2ncc(=O)n(Cc3ccc(F)cc3)c2n1 | – | inactive

Row | Structure (SMILES) | activity, negative = inhibition | AC50
70 | O=C(NC(=S)NNC(=O)c1cccs1)c1ccco1 | – | 15.8 µM (active)
71 | O=C1C2CCCN2c2ccc(S(=O)(=O)N3CCOCC3)cc2N1Cc1cccc(C(F)(F)F)c1 (configuration not stated) | – | 5.01 µM (active)
72 | O=c1c(-c2ccc(O)cc2)coc2cc(O)ccc12 | – | 6.31 µM (active)
73 | CN(CCc1ccc(Cl)c(Cl)c1)C[C@@H](O)COc1ccc(NS(C)(=O)=O)cc1 | – | 2.51 µM (active)
74 | CCCCCCN1Cc2ccccc2C1 | – | inactive
75 | C[C@H](CN(C)C)C(O)(c1ccccc1)c1ccccc1 | -5.45% [at 11.4 µM] (inactive) | –
76 | CCCCSc1nnc(-c2ccc(C)cc2)n1C | – | inactive
77 | CCOC(=O)CSc1nnc(NC(=O)c2cccc(S(=O)(=O)N3CCCCCC3)c2)s1 | – | 1 µM (active)
78 | CCOc1ccc(-n2ccnc2SCC(=O)Nc2nnc(CC)s2)cc1 | – | 12.6 µM (active)
79 | OCCNc1nc(NCCC2=CCCCC2)nc(N2CCOCC2)n1 | – | 14.1 µM (active)
80 | CC(C)CC(C(=O)NCC1CCCO1)N(C(=O)Cn1nnc(-c2ccc(F)cc2)n1)c1ccccc1F (configuration not stated) | – | 11.2 µM (active)
81 | COc1ccc(C(=O)NCC(=O)OCc2cccc(Br)c2)cc1 | – | inactive
82 | CCCNC(=O)Nc1ccc2c(c1)nc(C)n2C | – | inactive
83 | O=C1[C@H]2[C@H]3[C@H](O)[C@H](O)C/C(=N/OC[C@@H](O)COCc4ccco4)[C@@H]3CC[C@@H]2C(=O)N1C[C@@H]1CCCO1 | 39.3% [at 11.4 µM] (inactive) | –
84 | C/C(=N/OC(=O)c1cccc(Cl)c1)c1nccs1 | – | inactive
85 | N[C@@H](Cc1c[nH]c2ccccc12)C(=O)O | – | inactive
86 | CC(=O)N1CCC2(CCCN(c3ccccn3)C2)CC1 | – | inactive
87 | CN1CCCN(C2C3CC4CC(C3)CC2C4)CC1 (configuration not stated) | – | inactive
88 | Cc1cnc(CNc2cc(-c3cccc(C#N)c3)ncn2)cn1 | 19.4% [at 2.29 µM] (inactive) | –
89 | CN[C@H]1[C@@H](O[C@@H]2[C@H](O[C@@H]3[C@@H](O)[C@@H](O)[C@@H](N=C(N)N)[C@@H](O)[C@@H]3N=C(N)N)O[C@H](C)[C@@]2(O)C=O)O[C@@H](CO)[C@@H](O)[C@H]1O | – | inactive
90 | COc1ccc(CNc2ncnc3ccc(-c4ccc(C(=O)N(C)C)cc4)cc23)c(OC)c1 | 1.99% [at 2.29 µM] (inactive) | –
91 | Cc1cccc(C)c1NC(=O)[C@H](C)N | 10.2% [at 25.6 µM] (inactive) | –
92 | Cc1cccc(C)c1NC(=O)C[N+](C)(C)C | – | inactive
